The source of these data is PubChem BioAssay AID1053133 (Broad Institute, 2014).

SMILES strings stand for the structures. Among all 89,000 compounds or so, about 10 (0.01%) were called active. Another 10% or so got no clear call; they are omitted. Cut-off read from the data, not from the text of the source: active = activity change below about -37% (passing the limit was not always enough); inconclusive = no clear call, values can overlap the other calls; tested in A549 cells. These entries were drawn from the full list.

This assay can be described thus: Vaccinia orthopox stage-specific inhibition, primary screen, cell-based, single point (AID 1053133). The conditions noted are these: Vaccinia-infected cells, mCherry/Venus stage reporter fluorescence, stronger effect = lower value, concentration not given here; activity change (Venus): measured here: Venus reporter, other viral stage.
In the case of `COc1ccccc1CNC(=O)C[C@H]1CC[C@@H](NC(=O)CN(C)C)[C@@H](CO)O1`, the activity change (Venus) is 17.1% and the activity change (mCherry) is 6.13% (inactive).
As to `COCC#Cc1ccc([C@H]2[C@@H](CO)N3C(=O)CN(C(=O)C4CCCC4)C[C@@H]23)cc1`, the activity change (Venus) came out at 10.7% and the activity change (mCherry) is 14.5% (inactive).
The corresponding values for `CO[C@@H]1CN(C)C(=O)c2cc(NS(=O)(=O)Cc3ccccc3)ccc2OC[C@H](C)NC[C@H]1C` are 3.49% and -2.28% (inactive).
For `COc1ccc(NC(=O)N(C)C[C@H]2OCCCC[C@@H](C)Oc3ccc(NS(=O)(=O)c4ccc(F)cc4)cc3C(=O)N([C@H](C)CO)C[C@H]2C)cc1` the same measures were -16.7% and -18% (inactive).
For the compound `O=C(C[C@@H]1CC[C@@H]2[C@H](COC[C@@H](O)CN2S(=O)(=O)c2cccc(Cl)c2)O1)N1CCOCC1`, the activity change (Venus) worked out at 10.1% and the activity change (mCherry) is 21.4% (inactive).
The corresponding values for `O=C(C[C@@H]1CC[C@@H]2[C@H](COC[C@@H](O)CN2Cc2ccc(Cl)cc2)O1)NCc1ccccc1Cl` are -11.5% and -7.35% (inactive).
The corresponding values for `O=C(C[C@@H]1CC[C@@H]2[C@H](COC[C@H](O)CN2S(=O)(=O)c2ccccc2)O1)N[C@H]1CCN(Cc2ccccc2)C1` are -6.28% and -10.6% (inactive).
The corresponding values for `COc1cccc(NC(=O)Nc2ccc3c(c2)C(=O)N(C)C[C@H](OC)[C@@H](C)CN[C@@H](C)CO3)c1` are 13.8% and 1.34% (inactive).
As to `CCC(=O)Nc1ccc2c(c1)OC[C@@H](C)N(Cc1ccccc1OC)C[C@H](C)[C@H](OC)CN(C)C2=O`, the activity change (Venus) was -6.3% and the activity change (mCherry) was -3.87% (inactive).
The corresponding values for `COc1ccccc1-c1ccc([C@H]2[C@@H](CO)N(CC3CC3)C23CN(S(C)(=O)=O)C3)cc1` are 0.302% and -10.8% (inactive).
In the case of `O=C(Nc1ccccc1F)N1CC(=O)N2[C@H](CO)[C@H](c3ccc(C#CC4CC4)cc3)[C@@H]2C1`, the activity change (Venus) was -0.75% and the activity change (mCherry) is -2.67% (inactive).
